Out of some 1,400 compounds screened, about 30 (2%) were called active. Another 15% or so got no clear call; they are omitted. Calls follow the shape of the dose curve; as a rule, active = well fitted inhibition curve with a large enough effect; inconclusive = small, poorly fitted or top-dose-only effect; inactive = flat fitted curve, though single readings scatter. What follows is part of a selection rich in actives, with near analogues and random picks from the rest.
% is scaled to controls: 0 for no effect and ±100 for the full control effect; potency is read from the fitted curve at half-maximal effect.

A short description of this test: Firefly Luciferase Counterscreen for Inhibitors of ATXN expression. The conditions noted are these: luminescence; series mostly up to 57.5 µM; activity change, negative = inhibition: at the top concentration. The source says: University of Utah School of Medicine, Salt Lake City, Utah
Spinocerebellar ataxia type 2 (SCA2) is a multisystem neurodegenerative disease caused by a dominantly acting mutation leading to expansion of a polyQ domain in the ataxin-2 protein (ATXN2). SCA2 patients develop progressive ataxia and later lose function in other neuronal systems. Prominent parkinsonian signs develop in some patients. Like many neurodegenerative disorders, no symptomatic or disease-modifying treatments are known.
The primary objective of the proposed research is to identify compounds inhibiting ATXN2 expression and to test them for efficacy in SCA2 mouse models. We have developed a cell-based assay paired with an in vivo mouse model using identical luciferase expression constructs. This approach takes advantage of an ATXN2-luciferase transgene, with the luciferase gene flanked by the upstream and downstream portions of the ATXN2 gene. Here we describe a 5-7 dose quantitative high thoroughput screen (qHTS) for compounds lowering ATXN2 expression. We screened the NIH Molecular Libraries Small Molecule Repository (MLSMR) and NCGC's mechanistically annotated (MIPE) and drug repurposing (NPC) collections of compounds for lowering expression of an ATXN2-luciferase reporter in HEK-293 cells. The assay is a multiplexed cell viability assay to ensure target reduction in the absence of cytotoxicity. Secondary qHTS assays included a CMV-luciferase reporter expressed in HEK-293 cells as well as a biochemical assay using recombinant luciferase to detect inhibitors of the reporter enzyme. Compounds that inhibit ATXN2 expression but is not cytotoxic were selected for confirmatory and secondary screens.
PROTOCOL TABLE (as described by Inglese J, Shamu CE and Guy RK. 2007)
SEQUENCE No. (e.g., 1, 2, 3, etc.); […] (e.g., Cells, Incubation, Reagent, etc.); VALUE; DESCRIPTION.
2; Compounds; 23 nL; Kalypsis pintool (Wako USA) equipped with a 1536-well pin head.
3; Enzyme; 1 uL; recombinant firefly luciferase (prepared in 50 mM Tris HCl pH7.5, 10 mM MgCl2, 0.05% BSA, 0.01% Tween20) at final concentration of 10 nM. Wells containing buffer only were used as control (set as 100% inhibition when normalizing data).
4; Incubation; 10 min; room temperature.
5; Detection; Luminescence; Viewlux plate reader (PerkinElmer).
NOTES (numbers refer to Sequence numbers above)
1. Luciferase substrate is added to 1536 well, Greiner white assay plate. Evaporation was prevented by covering assay plates with metal lids containing holes to allow gas diffusion.
2. Compounds were added in a dose response manner with the final concentrations of 57, 11.4, 2.28, 0.46, 0.091, 0.018, 0.0037 uM. Vehicle-only plates, with DMSO being pin-transferred to columns 5-48, were inserted uniformly at the beginning and the end of each library to monitor and record any shifts in assay performance.
3. Recombinant firefly luciferase (10 nM final concentration) is added to the assay plate.
5. End-point luminescence is then measured on the Viewlux (PerkinElmer) imager equipped with a clear emission filter using a 2 sec exposure.
Inglese J, Shamu CE and Guy RK, Reporting data from high throughput screening of small molecule libraries, Nature Chemical Biology, 2007, 3(8): 438-441. doi.org/10.1038/nchembio0807-438.
With `COc1cccc2c1C1COC3C4CC(C(=O)O)C(C(C2)N13)N4C` (stereo not given), the “activity change, negative = inhibition” value is 2.05% (inactive).

`Cc1ccc(OCCCC(=O)NNC(=O)c2ccccn2)cc1`: the “activity change, negative = inhibition” value is -1.95% (inactive).

On to `CN1CCCC1CCOC(C)(c1ccccc1)c1ccc(Cl)cc1` (stereo not given), for which the “activity change, negative = inhibition” value is 4.05% (inactive).

With `O=C(CCCOc1ccc(Cl)cc1Cl)N/N=C/c1ccccc1O`, the “activity change, negative = inhibition” value was -14.6% (inactive).

As for `Cc1cccc(C(=O)N/N=C2\CS(=O)(=O)N(C)c3ccsc32)c1`, the “activity change, negative = inhibition” value was -9.38% (inactive).

With `CC(C)[C@H](NC(=O)c1ccc(C(C)(C)C)cc1)C(=O)N1CCN(Cc2ccc3c(c2)OCO3)CC1`, the “activity change, negative = inhibition” value was -0.972% (inactive).

`CCC(c1nnnn1C1CCCC1)N(Cc1cccs1)Cc1cc2cc(C)ccc2[nH]c1=O` (stereo not given): the “activity change, negative = inhibition” value was 2.95% (inactive).

Regarding `Cc1ccc(N=Nc2ccc(O)c3ncccc23)cc1`, the “activity change, negative = inhibition” value is 3.5% (inactive).

For `NC(Cc1ccc(F)cc1)c1csc(NC(=O)NC(c2ccccc2)c2ccccc2)n1` (stereo not given), the “activity change, negative = inhibition” value was 2.44% (inactive).

Turning to `Cc1cc(O)c(C)c(O)c1/C=N/NC(=O)c1cccnc1`, the “activity change, negative = inhibition” value is -2.83% (inactive).

For the compound `Cc1cccn2c(=O)c(/C=C(\C#N)C(N)=O)c(N3CCN(c4cccc(Cl)c4)CC3)nc12`, the “activity change, negative = inhibition” value is 0.85% (inactive).

For the compound `CC1CCCN(c2ncnc3c2cnn3-c2ccc(Cl)cc2)C1` (stereo not given), the Potency was 0.0891 µM (active).

For the compound `CN(C)CCNc1ccc(CO)c2sc3ccc(O)cc3c(=O)c12`, the “activity change, negative = inhibition” value is -5.83% (inactive).

As to `O=C(Nc1nc(-c2ccccn2)cs1)c1ccccc1-n1cnnn1`, the “activity change, negative = inhibition” value was -18.3% (inactive).

For the compound `NC(c1csc(NC(=O)c2cccc(OC(F)(F)F)c2)n1)c1ccccc1Cl` (stereo not given), the “activity change, negative = inhibition” value was -0.688% (inactive).

As to `C/C(=N\NC(=O)Cc1ccc(Cl)cc1)c1ccccc1O`, the “activity change, negative = inhibition” value was -5.39% (inactive).

With `CC(=O)Oc1ccc(C23c4ccccc4C2(OC(C)=O)c2cc(OC(C)=O)ccc23)cc1` (stereo not given), the “activity change, negative = inhibition” value is -2.35% (inactive).

For `CC1(C(=O)NCc2ccccc2Br)CCN1C(=O)Cc1ccc(-c2ccccc2)cc1` (stereo not given), the “activity change, negative = inhibition” value is -4.03% (inactive).

Turning to `COc1ccc(C(=O)NNC(=S)NC(=O)c2ccccc2)cc1`, the “activity change, negative = inhibition” value was -14.8% (inactive).

With `CC(=O)Oc1ccc(N(C(C)=O)S(=O)(=O)c2ccc(Cl)cc2)c2ccccc12`, the “activity change, negative = inhibition” value was -17.1% (inactive).

Consider `COc1cccc(S(=O)(=O)NCc2ccc(C(=O)Nc3cccc(Cl)c3)cc2)c1`, for which the “activity change, negative = inhibition” value is -2.18% (inactive).

For the compound `COc1cc(C(=O)NC(=S)NNC(=O)c2cnccn2)cc(OC)c1OC`, the “activity change, negative = inhibition” value was -7.31% (inactive).

For the compound `Oc1ccccc1C(Nc1nccs1)c1ccc2cccnc2c1O` (stereo not given), the “activity change, negative = inhibition” value was -4.63% (inactive).

With `CCc1nc2c(OCc3ccc(Cl)cc3)cccn2c1N(C=O)Cc1ccc(OC)cc1`, the “activity change, negative = inhibition” value is -3.69% (inactive).

On to `COc1cc(/C=C(/C#N)C(=O)NCCc2c[nH]c3ccccc23)ccc1OCc1ccccc1F`, for which the “activity change, negative = inhibition” value was 1.42% (inactive).

With `COc1ccc(CSCC(=O)N/N=C/c2ccccc2O)cc1`, the “activity change, negative = inhibition” value was -4.55% (inactive).

In the case of `Cc1cc(/C=N/n2c(COc3ccccc3)nc3ccccc3c2=O)c(O)c([N+](=O)[O-])c1`, the Potency was 15.8 µM (active).

As for `CC(C)n1cnc2c(N(C)c3ccccc3)nc(N(CCN(C)C)Cc3ccccc3)nc21`, the “activity change, negative = inhibition” value is 0.895% (inactive).

In the case of `O=C(CNC(=O)c1ccccc1Br)N/N=C/c1ccccc1O`, the “activity change, negative = inhibition” value is -5.02% (inactive).

As for `O=C(CNC(=O)c1ccc(F)cc1)N/N=C/c1cc(Br)ccc1OC(=O)/C=C/c1ccco1`, the “activity change, negative = inhibition” value is -1.3% (inactive).

For the compound `O=C(N/N=C/c1ccc([N+](=O)[O-])s1)c1ccccc1`, the “activity change, negative = inhibition” value was -19.8% (inactive).

Regarding `CCc1ccc(NC(=O)COc2ccc(/C=C(/C#N)c3nc4ccccc4[nH]3)cc2OC)cc1`, the “activity change, negative = inhibition” value is 2.59% (inactive).

As for `O=C(c1c(F)cccc1F)N1CCCC(c2nc(-c3ccc(Cl)cc3)no2)C1` (stereo not given), the “activity change, negative = inhibition” value is -10.2% (inactive).

For `Cc1ccc(C(C)C)c(OCc2ccc(C(=O)N/N=C/c3ccc(O)cc3O)cc2)c1`, the “activity change, negative = inhibition” value was -15.1% (inactive).

Regarding `C(=N\Nc1ccc2nncn2n1)/c1ccccn1`, the “activity change, negative = inhibition” value was -5.45% (inactive).

`O=C(CSc1nnc(-c2ccc(Br)cc2)o1)Nc1cccc(C(=O)O)c1`: the Potency was 3.98 µM (active).

As for `CCC(=O)NNC(=S)NC(=O)c1ccc(C)cc1`, the “activity change, negative = inhibition” value is -8.2% (inactive).

For the compound `C/C(=C\C(=O)c1ccc(Br)cc1)NNC(=O)c1ccc(O)cc1`, the “activity change, negative = inhibition” value is 2.14% (inactive).

For the compound `COc1ccc(S(=O)(=O)Nc2ccc(F)cc2)cc1N(C)S(=O)(=O)c1ccc(Cl)cc1`, the “activity change, negative = inhibition” value was -4.61% (inactive).

For the compound `CN1CCC(NC(=O)c2cc(-c3cccc(Br)c3)nc3ccccc23)CC1`, the “activity change, negative = inhibition” value is -6.79% (inactive).

For `CC(NC1=CC(=O)c2cccnc2C1=O)C(O)c1ccccc1` (stereo not given), the “activity change, negative = inhibition” value was -12.2% (inactive).

On to `Cc1ccc(S(=O)(=O)N(C)C)cc1NC(=O)c1cncc(Br)c1`, for which the “activity change, negative = inhibition” value was 3.55% (inactive).

Consider `CN(C(=O)c1cnc(N2CCN(c3ncccn3)CC2)c2ccccc12)c1ccc(Cl)cc1`, for which the “activity change, negative = inhibition” value is 2.16% (inactive).

With `CC1(C)Cc2ccccc2C2=NNC(=O)C2=N1`, the “activity change, negative = inhibition” value is -3.52% (inactive).

Regarding `CC(C)c1ccc(S(=O)(=O)c2cc3cc(Br)ccc3oc2=O)cc1`, the “activity change, negative = inhibition” value was 2.64% (inactive).

Take `CC1C(=O)C(C)C(c2cc(Br)ccc2O)NC1c1cc(Br)ccc1O` (stereo not given): the “activity change, negative = inhibition” value was -3.17% (inactive).

For `c1ccc(CNc2nc(-c3ccccn3)nc3ccccc23)cc1`, the “activity change, negative = inhibition” value was -7.78% (inactive).

As to `CC[C@H]1CN2CCc3cc(OC)c(OC)cc3C2C[C@@H]1C[C@H]1NCCc2cc(OC)c(OC)cc21` (stereo not given in full), the “activity change, negative = inhibition” value is 3.56% (inactive).

`COc1ccccc1-c1cc2nc(-c3ccccc3)cc(N3CCN(C(=O)c4ccco4)CC3)n2n1`: the “activity change, negative = inhibition” value was -6.68% (inactive).

Consider `Cc1ccc(C2CC(=O)Nc3c2ccc2ccccc32)cc1[N+](=O)[O-]` (stereo not given), for which the “activity change, negative = inhibition” value was -4.69% (inactive).

The values above are taken from PubChem BioAssay AID1745846 (National Center for Advancing Translational Sciences (NCATS), 2022).
